Records with an inconclusive call do not appear. Unless noted, the call rests on the fitted dose curve; in most records, active means well fitted curve in either direction with a large enough effect (not every such curve was filed as active); inconclusive means small, poorly fitted or top-dose-only effect, or another doubt; inactive means flat fitted curve, though single readings scatter.
Tests used:
[1] = AP1 Signaling Pathway (AID 357); conditions: ME-180 AP-1-bla reporter, EGF-induced, beta-lactamase ratio, 5 h; at 17.2 µM (top of the series) unless noted;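 further: ME-180 reporter cells stimulated with EGF at its EC50 level; on the % scale 0 is the no-effect control and ±100 the full control effect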
Summary of the method: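 A ratiometric CCF4 readout (405 nm excitation; 460 and 530 nm emission) quantified AP-1-driven beta-lactamase in ME-180 cells after 5 h with compound and EC50 EGF; AC50 values were derived for activators and inhibitors.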

[2] = NFAT Signaling Pathway (AID 444); conditions: Jurkat NFAT-bla M1, carbachol, beta-lactamase ratio, 5 h; at 17.2 µM (top of the series) unless noted;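 further: carbachol stimulus at about its EC50 of 1 µM final; on the % scale 0 is the no-effect control and ±100 the full control effect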
Summary of the method: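 Read-out: CCF4 FRET ratio (460 nm/530 nm) after 1 h RT dye loading, used for %activity and AC50 from titration series. Cells: Jurkat NFAT-β-lactamase/M1 line, treated with compound plus 1 uM carbachol for 5 h, 37 °C.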

[3] = Stat Signaling Pathway (AID 446); conditions: ME-180 (cervical carcinoma) SIE beta-lactamase reporter, IL-6 stimulated, 5 h; at 17.2 µM (top of the series) unless noted;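 further: ME-180 cervical cancer cells given 40 pM IL-6 alongside compound; SIE-controlled beta-lactamase reporter measured as 460/530 nm FRET emission ratio; on the % scale 0 is the no-effect control and ±100 the full control effect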
Summary of the method: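 Overnight-plated ME-180 cells bearing a STAT Inducible Element beta-lactamase reporter; 5 h co-exposure to compound and 40 pM IL-6; values normalized to 300 pM IL-6 and 125 nM JAK inhibitor controls.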

[4] = target: Glucocorticoid receptor (Homo sapiens) (UniProt P04150); assay: GR-GFP Redistribution (AID 450;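 active means compounds whose dose series gives a full or clear partial fitted curve of increased nuclear translocation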; further: potency means the concentration at half of the fitted maximal effect)
Glucocorticoid receptor (Homo sapiens), sequence (P04150 whole entry, looked up): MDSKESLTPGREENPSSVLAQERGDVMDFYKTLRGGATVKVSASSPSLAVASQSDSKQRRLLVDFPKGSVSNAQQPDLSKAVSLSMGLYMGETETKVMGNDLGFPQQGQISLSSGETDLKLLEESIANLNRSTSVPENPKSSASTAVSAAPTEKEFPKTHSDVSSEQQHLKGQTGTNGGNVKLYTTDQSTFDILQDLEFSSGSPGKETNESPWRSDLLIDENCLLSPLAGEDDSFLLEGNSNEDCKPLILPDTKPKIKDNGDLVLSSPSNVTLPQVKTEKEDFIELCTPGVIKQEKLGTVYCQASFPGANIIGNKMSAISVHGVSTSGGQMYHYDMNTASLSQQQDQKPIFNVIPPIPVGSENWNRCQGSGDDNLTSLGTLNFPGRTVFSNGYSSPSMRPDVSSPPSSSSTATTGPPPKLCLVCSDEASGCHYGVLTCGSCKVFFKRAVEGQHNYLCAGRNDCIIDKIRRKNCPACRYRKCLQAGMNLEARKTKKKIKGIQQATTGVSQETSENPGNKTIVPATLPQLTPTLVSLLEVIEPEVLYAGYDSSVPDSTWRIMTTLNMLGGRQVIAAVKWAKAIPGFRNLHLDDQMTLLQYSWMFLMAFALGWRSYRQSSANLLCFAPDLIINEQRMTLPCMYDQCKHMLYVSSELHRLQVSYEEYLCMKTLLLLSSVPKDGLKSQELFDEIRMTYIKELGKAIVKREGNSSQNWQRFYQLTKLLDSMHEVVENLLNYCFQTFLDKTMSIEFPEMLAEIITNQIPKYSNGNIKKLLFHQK

C[N+]1(CCNC(=O)/C=N/O)CCCCC1
inactive: activity change, negative = inhibition [1] 7.1% | activity change, negative = inhibition [2] -12.9% | activity, negative = inhibition [3] 5.42% | Potency [4] > 20.6 µM

COc1cccc(OC)c1-c1nn2c(-c3ccccc3Cl)nnc2s1
inactive: activity change, negative = inhibition [1] -22.5% | activity change, negative = inhibition [2] -8.73% | activity, negative = inhibition [3] -3.22% | Potency [4] > 20.6 µM

Cn1c(=O)c2c(nc(NCc3ccc4c(c3)OCO4)n2Cc2ccccc2)n(C)c1=O
inactive: activity change, negative = inhibition [1] -13.1% | activity change, negative = inhibition [2] 6.4% | activity, negative = inhibition [3] -25% | Potency [4] > 20.6 µM

Cn1ncc(N=Cc2ccccc2O)c1C(=O)N1CCOCC1
inactive: activity change, negative = inhibition [1] 2.72% | activity change, negative = inhibition [2] -6.4% | activity, negative = inhibition [3] -4.13% | Potency [4] > 20.6 µM

COc1cccc(C(=O)N2CCN(Cc3ccccn3)CC2)c1OC
inactive: activity change, negative = inhibition [1] 2.17% | activity change, negative = inhibition [2] 7.94% | activity, negative = inhibition [3] 7.75% | Potency [4] > 20.6 µM

COc1ccc(CN(C)CCc2ccccn2)c(OC)c1OC
inactive: activity change, negative = inhibition [1] -14.2% | activity change, negative = inhibition [2] -17.4% | activity, negative = inhibition [3] 11.1% | Potency [4] > 20.6 µM

CCc1ccc2c(c1)C(C)=CC(C)(C)N2
inactive: activity change, negative = inhibition [1] 1.34% | activity change, negative = inhibition [2] 7.21% | activity, negative = inhibition [3] -8.11% | Potency [4] > 20.6 µM

CCCCC(CCC(=O)Nc1ccc(C(=O)OC)cc1)C(=O)O (centres undefined)
inactive: activity change, negative = inhibition [1] 9.55% | activity change, negative = inhibition [2] 7.48% | activity, negative = inhibition [3] 8.56% | Potency [4] > 20.6 µM

Cn1c(=O)c2c(nc(OCc3cccnc3)n2Cc2ccccc2)n(C)c1=O
inactive: activity change, negative = inhibition [1] -9.82% | activity change, negative = inhibition [2] -6.31% | activity, negative = inhibition [3] -1.88% | Potency [4] > 20.6 µM

COC(=O)c1ccc(=O)n(Cc2ccco2)c1
inactive: activity change, negative = inhibition [1] 4.81% | activity change, negative = inhibition [2] -1.77% | activity, negative = inhibition [3] -2.94% | Potency [4] > 20.6 µM

COc1ccc(/C(O)=C2/C(=O)C(=O)N(CCCN(C)C)C2c2cccc(Cl)c2)cc1OC (centres undefined)
inactive: activity change, negative = inhibition [1] -5.39% | activity change, negative = inhibition [2] 6.97% | activity, negative = inhibition [3] 3.83% | Potency [4] > 20.6 µM

CN(C)/C=C1\N=C(c2cccs2)OC1=O
inactive: activity change, negative = inhibition [1] 4.03% | activity change, negative = inhibition [2] 6.03% | activity, negative = inhibition [3] 13.9% | Potency [4] > 20.6 µM

CCCCCc1nc2sc3c(c2c(=O)n1N)CCC3
inactive: activity change, negative = inhibition [1] -5.09% | activity change, negative = inhibition [2] -10.1% | activity, negative = inhibition [3] -13% | Potency [4] > 20.6 µM

COC(=O)C1=C(C)N=C2SC(C)C(=O)N2C1c1cccc(F)c1 (centres undefined)
inactive: activity change, negative = inhibition [1] -23.7% | activity change, negative = inhibition [2] -3.19% | activity, negative = inhibition [3] -1.23% | Potency [4] > 20.6 µM

CCN(CC)CCN1C(=O)C(O)=C(C(C)=O)C1c1ccc(OC)c(OC)c1 (centres undefined)
inactive: activity change, negative = inhibition [1] 1.74% | activity change, negative = inhibition [2] 3.09% | activity, negative = inhibition [3] -2.04% | Potency [4] > 20.6 µM

C=C(C)CSC1=C(C#N)C(c2ccsc2)CC(=O)N1 (centres undefined)
inactive: activity change, negative = inhibition [1] -7.58% | activity change, negative = inhibition [2] -0.539% | activity, negative = inhibition [3] -1.45% | Potency [4] > 20.6 µM

Cc1cc(COc2ccccc2OCCN2CCN(C)CC2)no1
inactive: activity change, negative = inhibition [1] 21.4% | activity change, negative = inhibition [2] -13.9% | activity, negative = inhibition [3] -0.578% | Potency [4] > 20.6 µM

CC1CCCCN1C(=O)C12CCC(C)(/C(=N/O)C1)C2(C)C (centres undefined)
inactive: activity change, negative = inhibition [1] -2.56% | activity change, negative = inhibition [2] 6.34% | activity, negative = inhibition [3] 7.2% | Potency [4] > 20.6 µM

Nc1nnnn1/N=C/c1cccs1
inactive: activity change, negative = inhibition [1] 7.92% | activity change, negative = inhibition [2] -9.98% | activity, negative = inhibition [3] 2.51% | Potency [4] > 20.6 µM

CCN(CC)CCN1C(=O)C(O)=C(C(=O)c2ccco2)C1c1ccccn1 (centres undefined)
inactive: activity change, negative = inhibition [1] -3.97% | activity change, negative = inhibition [2] -0.0336% | activity, negative = inhibition [3] 3.83% | Potency [4] > 20.6 µM

CCSc1nnc(NC(=O)NCC(F)(F)F)s1
inactive: activity change, negative = inhibition [1] 7.55% | activity change, negative = inhibition [2] 2.76% | activity, negative = inhibition [3] 16.4% | Potency [4] > 20.6 µM

CC1(C)CC(=O)C=C(NCc2ccncc2)C1
inactive: activity change, negative = inhibition [1] 10% | activity change, negative = inhibition [2] -8.43% | activity, negative = inhibition [3] 8.27% | Potency [4] > 20.6 µM

O=c1oc2c(CN3CCCCC3)c(O)ccc2c2c1CCCCC2
inactive: activity change, negative = inhibition [1] 2.02% | activity change, negative = inhibition [2] -25.5% | activity, negative = inhibition [3] 9.48% | Potency [4] > 20.6 µM

CC(=O)N=C(N)Sc1nc2ccccc2[nH]1
inactive: activity change, negative = inhibition [1] 12.8% | activity change, negative = inhibition [2] -12.3% | activity, negative = inhibition [3] 1.5% | Potency [4] > 20.6 µM

Nc1cccc(C(=O)O)c1
inactive: activity change, negative = inhibition [1] 8.42% | activity change, negative = inhibition [2] 20.2% | activity, negative = inhibition [3] 4.89% | Potency [4] > 20.6 µM

Cc1csc2nc(CSc3nc4ccccc4o3)cn12
inactive: activity change, negative = inhibition [1] -11.6% | activity change, negative = inhibition [2] -1.77% | activity, negative = inhibition [3] 4.59% | Potency [4] > 20.6 µM
